Measurements from the supplement of paper PMC10849652.
The full data set covers some 7,900 targets. This sample favours those with a hit. About 0.6% of all pairs of compound and target were hits.

Tests used:
Experiment in all cases: log2 fold change, soluble protein after heating vs DMSO (PISA); higher = thermal stabilisation; K562 cells, 10 uM, 30 min; active = over 0.2 and 3.5 SD of the protein, either way, in both replicates (recomputed)
bafetinib = compound: Cc1ccc(NC(=O)c2ccc(CN3CC[C@H](N(C)C)C3)c(C(F)(F)F)c2)cc1Nc1nccc(-c2cncnc2)n1 [bafetinib]
Procedure, shortened: (§1)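 K562 cells at 2×10^6 cells/mL were given 10 μM compound for 30 min. Aliquots then went through 3 min of heating across 48°C-58°C, were pooled, and were extracted in PBS with 0.5% NP-40 at 4°C, and the supernatant after 21,000xg for 90 min was quantified by TMTpro 16plex LC-MS/MS with channel sums equalised. Thermal stability relative to control samples, from duplicates, is given as log2 fold change.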

[1] = compound: NC(=O)Nc1cc(-c2cccc(F)c2)sc1C(=O)N[C@H]1CCCNC1
Procedure, shortened: as §1

[2] = compound: NCC(=O)Nc1ccc(-n2nc(C(F)(F)F)cc2-c2ccc3c(ccc4ccccc43)c2)cc1
Procedure, shortened: as §1

entinostat = compound: Nc1ccccc1NC(=O)c1ccc(CNC(=O)OCc2cccnc2)cc1 [entinostat]
Procedure, shortened: as §1

nilotinib = compound: Cc1cn(-c2cc(NC(=O)c3ccc(C)c(Nc4nccc(-c5cccnc5)n4)c3)cc(C(F)(F)F)c2)cn1 [nilotinib]
Procedure, shortened: as §1

[3] = compound: Cc1nc(Nc2n[nH]c3c2CN(C(=O)N[C@H](CN(C)C)c2ccccc2)C3(C)C)c2sccc2n1
Procedure, shortened: as §1

dasatinib = compound: Cc1nc(Nc2ncc(C(=O)Nc3c(C)cccc3Cl)s2)cc(N2CCN(CCO)CC2)n1 [dasatinib]
Procedure, shortened: as §1

[4] = compound: Cc1ncc(-c2ccnc(Nc3ccc(S(C)(=O)=O)cc3)n2)n1C(C)C
Procedure, shortened: as §1

[5] = compound: Cn1cc(-c2ccc3c(c2)CCN3C(=O)Cc2cccc(C(F)(F)F)c2)c2c(N)ncnc21
Procedure, shortened: as §1

tipifarnib = compound: Cn1cncc1[C@@](N)(c1ccc(Cl)cc1)c1ccc2c(c1)c(-c1cccc(Cl)c1)cc(=O)n2C [tipifarnib]
Procedure, shortened: as §1

[6] = compound: NC(=O)c1cnc(N[C@@H]2CCCC[C@@H]2N)nc1Nc1cccc(-n2nccn2)c1
Procedure, shortened: as §1

[7] = compound: Cn1cc(-c2ccc3nnc(C(F)(F)c4ccc5ncccc5c4)n3n2)cn1
Procedure, shortened: as §1

mubritinib = compound: FC(F)(F)c1ccc(/C=C/c2nc(COc3ccc(CCCCn4ccnn4)cc3)co2)cc1 [mubritinib]
Procedure, shortened: as §1

[8] = compound: NC1(c2ccc(-c3nc4ccn5c(=O)[nH]nc5c4cc3-c3ccccc3)cc2)CCC1
Procedure, shortened: as §1

citarinostat = compound: O=C(CCCCCCNC(=O)c1cnc(N(c2ccccc2)c2ccccc2Cl)nc1)NO [citarinostat]
Procedure, shortened: as §1

silmitasertib = compound: O=C(O)c1ccc2c(c1)nc(Nc1cccc(Cl)c1)c1ccncc12 [silmitasertib]
Procedure, shortened: as §1

[9] = compound: O=C1NC(=O)C(c2cnc3ccccn23)=C1c1cn2c3c(cc(F)cc13)CN(C(=O)N1CCCCC1)CC2
Procedure, shortened: as §1

[10] = compound: c1cc(OCCN2CCCCC2)cc(-c2n[nH]c3ccc(-c4nnc[nH]4)cc23)c1
Procedure, shortened: as §1

[11] = compound: Cc1cccc(CC(=O)N2CCc3c2ccc(-c2cn(C)c4ncnc(N)c24)c3F)n1
Procedure, shortened: as §1

vorinostat = compound: O=C(CCCCCCC(=O)Nc1ccccc1)NO [vorinostat]
Procedure, shortened: as §1

Measured: log2 fold change

NDUFA7 (UniProt M0R0N0)
inactive: bafetinib -0.052 | [1] -0.307 | [2] -0.344 | entinostat -0.063

MRM2 (UniProt Q9UI43)
inactive: nilotinib -0.069 | [3] -0.049 | dasatinib -0.381 | [4] 0.043 | [5] 0.164 | tipifarnib -0.011 | [6] -0.202 | [2] -0.211

NUDT6 (UniProt P53370)
active: silmitasertib -0.517
inactive: nilotinib -0.1 | [3] 0.083 | dasatinib -0.005 | [4] 0.08 | [5] 0.426 | [7] 0.05 | tipifarnib -0.022 | mubritinib -0.049 | [8] 0.149 | [2] 0.298 | citarinostat 0.164 | [9] -0.097 | [10] -0.385

MPHOSPH8 isoform 2 (UniProt Q99549)
inactive: dasatinib -0.025 | [5] -0.019 | [7] -0.116 | tipifarnib 0.01 | mubritinib 0.031 | [1] 0.257 | [6] 0.004 | [8] 0.161 | [2] -0.018 | entinostat -0.191 | silmitasertib -0.083 | [9] 0.189

NIPSNAP2 (UniProt C9J7B1)
inactive: bafetinib -0.045 | mubritinib 0.173 | [1] -0.009 | [6] 0.175 | [8] -0.017 | entinostat 0.148 | silmitasertib 0.019

MYSM1 (UniProt Q5VVJ2)
Chain of UniProt Q5VVJ2 (Q5VVJ2 whole entry, looked up): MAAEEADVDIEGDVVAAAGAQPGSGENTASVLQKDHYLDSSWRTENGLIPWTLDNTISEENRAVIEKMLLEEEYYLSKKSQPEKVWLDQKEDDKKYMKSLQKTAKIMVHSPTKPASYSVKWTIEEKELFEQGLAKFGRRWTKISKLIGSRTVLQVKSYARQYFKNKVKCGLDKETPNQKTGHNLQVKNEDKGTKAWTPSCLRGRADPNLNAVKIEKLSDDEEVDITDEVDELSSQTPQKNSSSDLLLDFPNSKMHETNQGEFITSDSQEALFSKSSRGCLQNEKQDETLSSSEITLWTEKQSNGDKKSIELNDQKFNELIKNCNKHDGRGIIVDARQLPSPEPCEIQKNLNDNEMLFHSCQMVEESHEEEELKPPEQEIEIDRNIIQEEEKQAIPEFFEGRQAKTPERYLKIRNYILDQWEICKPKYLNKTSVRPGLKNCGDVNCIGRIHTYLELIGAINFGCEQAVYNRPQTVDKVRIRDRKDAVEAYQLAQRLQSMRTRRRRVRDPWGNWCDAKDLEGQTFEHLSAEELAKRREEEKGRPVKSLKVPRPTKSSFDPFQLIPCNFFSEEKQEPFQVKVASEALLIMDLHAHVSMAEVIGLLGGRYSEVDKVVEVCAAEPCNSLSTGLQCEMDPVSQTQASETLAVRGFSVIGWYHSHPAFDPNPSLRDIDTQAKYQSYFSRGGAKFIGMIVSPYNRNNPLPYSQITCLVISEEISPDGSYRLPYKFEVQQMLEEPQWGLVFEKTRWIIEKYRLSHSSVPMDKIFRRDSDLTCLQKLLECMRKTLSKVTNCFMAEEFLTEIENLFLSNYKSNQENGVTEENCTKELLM
inactive: bafetinib -0.138 | [7] 0.18 | [1] -0.205 | entinostat 0.237 | citarinostat 0.564 | [10] 0.174

NKTR (UniProt P30414)
inactive: bafetinib 1.06 | tipifarnib 0.163 | mubritinib 0.167 | [8] 0.074 | silmitasertib -0.023

PAFAH2 (UniProt Q99487)
active: tipifarnib 0.611
inactive: bafetinib -0.083 | dasatinib -0.146 | [5] 0.079 | [7] 0.029 | [1] 0.079 | [6] -0.194 | [2] 0.04 | entinostat 0.075

NCK1 (UniProt P16333)
inactive: bafetinib 0.062 | nilotinib -0.069 | [3] -0.421 | dasatinib -0.138 | [4] 0.046 | [5] -0.086 | [7] -0.044 | tipifarnib 0.008 | mubritinib -0.058 | [1] -0.118 | [6] -0.247 | [8] -0.056 | [2] -0.112 | entinostat 0.085 | silmitasertib 0.077 | [9] -0.194

MORC2 (UniProt Q9Y6X9)
inactive: bafetinib -0.036 | tipifarnib 0.018 | mubritinib 0.126 | [6] -0.193 | [8] -0.118 | silmitasertib -0.066 | [9] -0.151

MSANTD2 (UniProt Q6P1R3)
inactive: dasatinib -0.042 | [1] -0.041 | [2] -0.065 | entinostat -0.184 | citarinostat -0.124 | [9] 0.004 | [10] 0.16

NOS1AP (UniProt O75052)
Chain of UniProt O75052 (O75052 whole entry, looked up): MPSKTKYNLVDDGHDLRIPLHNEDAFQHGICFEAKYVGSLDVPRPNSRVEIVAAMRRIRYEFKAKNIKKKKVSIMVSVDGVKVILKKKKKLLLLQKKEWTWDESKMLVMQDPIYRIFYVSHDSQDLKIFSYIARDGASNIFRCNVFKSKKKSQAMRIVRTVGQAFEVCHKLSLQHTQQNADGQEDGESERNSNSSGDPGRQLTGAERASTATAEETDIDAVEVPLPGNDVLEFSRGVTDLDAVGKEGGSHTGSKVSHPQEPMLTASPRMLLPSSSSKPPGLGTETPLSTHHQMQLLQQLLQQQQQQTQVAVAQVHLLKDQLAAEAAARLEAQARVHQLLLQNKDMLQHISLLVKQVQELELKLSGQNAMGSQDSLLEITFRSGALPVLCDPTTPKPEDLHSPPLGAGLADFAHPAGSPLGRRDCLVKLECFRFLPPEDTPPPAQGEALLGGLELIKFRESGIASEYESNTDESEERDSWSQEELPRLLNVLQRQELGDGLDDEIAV
inactive: bafetinib -0.052 | [5] 0.067 | [7] -0.179 | tipifarnib -0.037 | mubritinib 0.165 | [8] -0.27 | [2] -0.302 | citarinostat -0.225 | silmitasertib 0.312 | [9] -0.186 | [10] 0.59

OXR1 isoform 2 (UniProt Q8N573)
inactive: [11] -0.009 | nilotinib -0.028 | [3] -0.002 | dasatinib 0 | [4] -0.094 | [5] 0.15 | [7] 0.099 | tipifarnib -0.019 | [6] 0.054 | [2] -0.046 | vorinostat 0.01 | citarinostat 0.013 | [9] -0.096 | [10] -0.053

NASP isoform 2 (UniProt P49321)
Chain of UniProt P49321 (P49321 whole entry, looked up): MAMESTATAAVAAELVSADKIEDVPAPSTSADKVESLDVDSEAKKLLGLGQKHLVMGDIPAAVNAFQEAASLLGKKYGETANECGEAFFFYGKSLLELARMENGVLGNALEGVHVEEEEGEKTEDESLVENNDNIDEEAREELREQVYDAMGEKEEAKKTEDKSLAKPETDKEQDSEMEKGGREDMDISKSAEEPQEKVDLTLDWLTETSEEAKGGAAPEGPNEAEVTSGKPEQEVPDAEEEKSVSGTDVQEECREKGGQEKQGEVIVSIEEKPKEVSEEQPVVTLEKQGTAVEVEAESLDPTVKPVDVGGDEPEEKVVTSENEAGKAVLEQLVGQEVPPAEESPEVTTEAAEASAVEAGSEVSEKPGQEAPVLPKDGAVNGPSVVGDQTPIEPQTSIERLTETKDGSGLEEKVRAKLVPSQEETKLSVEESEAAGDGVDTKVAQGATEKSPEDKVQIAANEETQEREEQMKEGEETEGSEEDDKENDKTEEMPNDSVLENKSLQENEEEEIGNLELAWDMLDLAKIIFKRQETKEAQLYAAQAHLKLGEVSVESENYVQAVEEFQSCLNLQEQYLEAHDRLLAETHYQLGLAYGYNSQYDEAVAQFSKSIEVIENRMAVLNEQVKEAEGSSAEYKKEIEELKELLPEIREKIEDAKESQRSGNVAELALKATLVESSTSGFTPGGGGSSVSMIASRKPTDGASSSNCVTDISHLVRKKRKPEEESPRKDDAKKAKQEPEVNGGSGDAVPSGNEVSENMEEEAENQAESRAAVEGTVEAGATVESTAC
inactive: mubritinib -0.347 | [8] 0.24 | silmitasertib -0.475

OSBPL3 (UniProt Q9H4L5)
inactive: nilotinib 0.316 | [3] 0.114 | dasatinib 0.447 | [4] -0.213 | [5] -0.081 | [7] -0.173 | tipifarnib -0.17 | [1] -0.079 | [6] -0.43 | [2] 0.106 | entinostat 0.077 | citarinostat -0.077 | [9] 0.307 | [10] -0.072

NUDT7 (UniProt P0C024)
Chain of UniProt P0C024 (P0C024 whole entry, looked up): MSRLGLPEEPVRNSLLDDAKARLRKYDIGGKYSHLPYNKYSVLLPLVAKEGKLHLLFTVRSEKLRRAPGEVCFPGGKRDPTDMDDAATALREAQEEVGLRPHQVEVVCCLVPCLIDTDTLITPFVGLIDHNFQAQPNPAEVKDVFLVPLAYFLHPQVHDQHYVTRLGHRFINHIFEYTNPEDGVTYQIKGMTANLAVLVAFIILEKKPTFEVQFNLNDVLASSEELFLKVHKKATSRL
inactive: bafetinib 0.418 | [11] -0.122 | nilotinib 0.093 | [3] 0.006 | [4] -0.03 | [7] 0.027 | [1] 0.01 | entinostat -0.05 | vorinostat 0.286 | [9] 0.12

NCOA5 (UniProt Q9HCD5)
Chain of UniProt Q9HCD5 (Q9HCD5 whole entry, looked up): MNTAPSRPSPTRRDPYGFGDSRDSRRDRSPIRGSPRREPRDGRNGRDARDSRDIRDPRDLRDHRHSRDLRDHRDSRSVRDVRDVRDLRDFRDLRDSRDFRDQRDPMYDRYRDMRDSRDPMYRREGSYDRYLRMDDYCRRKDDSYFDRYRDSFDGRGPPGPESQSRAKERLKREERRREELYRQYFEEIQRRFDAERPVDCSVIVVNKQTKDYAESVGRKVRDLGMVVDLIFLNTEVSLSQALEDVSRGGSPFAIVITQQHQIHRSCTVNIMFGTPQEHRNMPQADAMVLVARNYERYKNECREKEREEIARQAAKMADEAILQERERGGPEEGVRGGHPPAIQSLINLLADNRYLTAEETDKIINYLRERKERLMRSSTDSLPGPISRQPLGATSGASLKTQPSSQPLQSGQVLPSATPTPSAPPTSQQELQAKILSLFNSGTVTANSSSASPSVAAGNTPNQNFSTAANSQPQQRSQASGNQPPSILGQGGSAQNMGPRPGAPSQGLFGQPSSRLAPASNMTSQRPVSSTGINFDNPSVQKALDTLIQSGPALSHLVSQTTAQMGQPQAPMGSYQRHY
inactive: [11] -0.04 | nilotinib -0.428 | dasatinib -0.043 | [4] 0.218 | [7] -0.203 | tipifarnib 0.164 | [1] -0.101 | entinostat -0.011 | vorinostat 0.023
active: [3] -0.92

NAA11 (UniProt Q9BSU3)
inactive: bafetinib 0 | nilotinib -0.093 | [3] 0.015 | dasatinib 0.059 | [4] -0.003 | [5] 0.102 | [7] 0.176 | tipifarnib 0.011 | mubritinib -0.081 | [1] 0.139 | [6] -0.048 | [8] -0.072 | [2] 0.167 | citarinostat -0.05 | silmitasertib -0.001 | [9] -0.064 | [10] -0.022
active: entinostat 0.375

NPC1L1 (UniProt Q9UHC9)
Chain of UniProt Q9UHC9 (Q9UHC9 whole entry, looked up): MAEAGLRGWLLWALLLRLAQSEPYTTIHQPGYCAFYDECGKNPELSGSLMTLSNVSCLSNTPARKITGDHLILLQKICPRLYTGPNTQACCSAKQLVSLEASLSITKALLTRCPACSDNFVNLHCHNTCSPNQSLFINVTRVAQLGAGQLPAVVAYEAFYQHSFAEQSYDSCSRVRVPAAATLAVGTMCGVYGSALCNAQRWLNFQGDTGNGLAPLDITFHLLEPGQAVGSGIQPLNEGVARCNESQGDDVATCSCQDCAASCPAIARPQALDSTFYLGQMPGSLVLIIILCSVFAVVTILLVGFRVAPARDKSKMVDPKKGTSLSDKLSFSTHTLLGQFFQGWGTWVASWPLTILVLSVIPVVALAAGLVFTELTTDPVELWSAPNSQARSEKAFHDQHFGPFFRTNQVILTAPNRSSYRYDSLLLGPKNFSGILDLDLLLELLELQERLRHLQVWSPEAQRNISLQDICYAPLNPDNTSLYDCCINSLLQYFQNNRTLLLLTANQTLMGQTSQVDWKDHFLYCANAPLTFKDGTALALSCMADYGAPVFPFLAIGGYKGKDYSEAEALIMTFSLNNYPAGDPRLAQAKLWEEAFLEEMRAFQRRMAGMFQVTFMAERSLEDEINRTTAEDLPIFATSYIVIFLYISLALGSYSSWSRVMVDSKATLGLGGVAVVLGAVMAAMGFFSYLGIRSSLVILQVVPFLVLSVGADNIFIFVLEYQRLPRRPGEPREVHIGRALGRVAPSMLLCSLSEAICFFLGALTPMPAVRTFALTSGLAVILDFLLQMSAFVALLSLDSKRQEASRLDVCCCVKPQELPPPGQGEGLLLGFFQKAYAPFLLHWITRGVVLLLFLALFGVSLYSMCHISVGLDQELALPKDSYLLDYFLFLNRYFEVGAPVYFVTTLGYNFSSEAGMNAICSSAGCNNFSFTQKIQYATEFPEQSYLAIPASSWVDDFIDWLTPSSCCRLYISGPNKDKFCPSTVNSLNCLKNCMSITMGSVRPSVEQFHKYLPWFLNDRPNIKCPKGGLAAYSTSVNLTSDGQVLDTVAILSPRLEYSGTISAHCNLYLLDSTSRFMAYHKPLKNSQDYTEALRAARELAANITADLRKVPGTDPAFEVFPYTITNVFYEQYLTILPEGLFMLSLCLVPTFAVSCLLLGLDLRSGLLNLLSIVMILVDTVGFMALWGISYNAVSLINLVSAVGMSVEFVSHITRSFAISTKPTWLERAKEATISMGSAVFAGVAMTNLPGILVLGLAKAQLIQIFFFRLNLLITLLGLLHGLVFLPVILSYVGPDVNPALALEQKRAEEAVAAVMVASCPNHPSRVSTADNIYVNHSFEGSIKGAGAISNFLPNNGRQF
active: [4] -0.384
inactive: bafetinib -0.05 | nilotinib 0.659 | [3] 0.52 | dasatinib -0.117 | [5] 0.012 | tipifarnib 0.094 | mubritinib 0.008 | [1] 0.011 | [6] -0.038 | [8] -0.104 | [2] -0.024 | entinostat -0.011 | citarinostat 0.036 | silmitasertib -0.028 | [10] 0.054

NA isoform 3 (UniProt Q4G0T1)
inactive: bafetinib -0.198 | nilotinib -0.021 | [3] -0.009 | dasatinib -0.093 | [4] 0.01 | [5] -0.065 | [7] 0.059 | tipifarnib -0.066 | mubritinib -0.066 | [1] -0.114 | [6] -0.207 | [8] 0.015 | [2] -0.02 | entinostat 0.01 | silmitasertib 0.037

OSBPL2 (UniProt Q9H1P3)
Chain of UniProt Q9H1P3 (Q9H1P3 whole entry, looked up): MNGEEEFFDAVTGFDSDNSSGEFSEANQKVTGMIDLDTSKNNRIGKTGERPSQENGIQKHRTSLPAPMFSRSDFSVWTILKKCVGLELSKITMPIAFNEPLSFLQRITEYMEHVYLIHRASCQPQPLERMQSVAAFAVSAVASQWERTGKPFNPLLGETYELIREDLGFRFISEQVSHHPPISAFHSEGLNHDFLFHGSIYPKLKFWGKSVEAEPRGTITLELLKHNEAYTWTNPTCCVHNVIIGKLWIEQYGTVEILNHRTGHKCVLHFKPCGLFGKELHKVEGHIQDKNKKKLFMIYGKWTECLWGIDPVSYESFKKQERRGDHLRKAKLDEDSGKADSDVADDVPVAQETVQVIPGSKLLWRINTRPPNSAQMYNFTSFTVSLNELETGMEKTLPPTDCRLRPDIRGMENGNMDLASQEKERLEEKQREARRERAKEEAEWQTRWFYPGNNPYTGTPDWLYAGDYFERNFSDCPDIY
inactive: [5] 0.37 | tipifarnib -0.009 | mubritinib 0.465 | [8] -0.443 | silmitasertib 0.148

NA, A0A1W2PSA9
inactive: [11] 0.022 | dasatinib 0.289 | [5] 0.218 | [7] -0.118 | [6] 0.004 | vorinostat -0.364

OAF (UniProt Q86UD1)
Chain of UniProt Q86UD1 (Q86UD1 whole entry, looked up): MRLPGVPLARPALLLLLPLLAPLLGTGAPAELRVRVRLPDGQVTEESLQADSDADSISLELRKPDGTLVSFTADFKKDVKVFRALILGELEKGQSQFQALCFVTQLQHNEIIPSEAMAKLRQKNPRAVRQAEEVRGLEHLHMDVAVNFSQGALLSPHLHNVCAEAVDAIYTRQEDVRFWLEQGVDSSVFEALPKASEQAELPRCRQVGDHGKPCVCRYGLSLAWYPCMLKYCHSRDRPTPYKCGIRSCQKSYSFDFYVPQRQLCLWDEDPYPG
inactive: [7] 0.199 | mubritinib -0.104 | [1] -0.089 | [8] -0.188 | entinostat -0.029 | silmitasertib 0.019

NEU3 isoform 2 (UniProt Q9UQ49)
inactive: tipifarnib 0.044 | [1] 0.112 | entinostat -0.071

NEK3 (UniProt P51956)
inactive: [11] -0.246 | nilotinib -0.026 | [3] -0.173 | dasatinib -0.055 | [4] -0.037 | [5] 0.101 | [7] -0.002 | tipifarnib -0.088 | mubritinib -0.076 | [1] 0.09 | [6] 0.156 | [8] -0.119 | [2] 0.011 | entinostat 0.016 | vorinostat -0.256 | citarinostat 0.099 | silmitasertib 0.043 | [9] -0.017 | [10] -0.063

MRPS21 (UniProt P82921)
inactive: bafetinib 0.382 | nilotinib -0.347 | [3] 0.137 | dasatinib -0.284 | [4] -0.002 | [5] 0.036 | [7] 0.017 | tipifarnib -0.028 | mubritinib 0.277 | [1] -0.009 | [6] 0.137 | [8] -0.003 | [2] 0.095 | entinostat -0.004 | citarinostat 0.07 | silmitasertib -0.156 | [9] 0.024 | [10] -0.05
